Source: PubChem (National Center for Advancing Translational Sciences (NCATS))
In the library only some 9.2% were active in any assay of this set; here they are far more common.
ELG1 genotox – qHTS screen for small molecules that induce genotoxicity in human embryonic kidney (HEK293T) cells expressing luciferase-tagged ELG1; HEK293T ELG1-luciferase reporter, luminescence, 16 h; Potency, µM (series often up to 46 µM), most hits filed as activators; 1.3% of 330,000 active; note: nearly all actives have a fitted effect of over 60% in size
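ELG1-luciferase HEK293T cells, 2,000/well; compound pinned in; 16 hr, 37 °C, 5% CO2; ONE-Glo, 30 min RT; luminescence on CCD imager.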
SMN2 splice enh – qHTS Assay for Enhancers of SMN2 Splice Variant Expression | HEK293 SMN2-luciferase splicing reporter, luminescence, 30-36 h | 2.8% of 210,000 active | Potency, µM (top dose mostly 46.1 µM), actives largely listed as activators; note: nearly all actives have a fitted effect of over 55% in size
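HEK293 cells carry an SMN2 […]–luciferase reporter in which exon 7 inclusion puts luciferase in frame. Cells were plated 10-12 h before compound addition, then incubated 30-36 h at 37C. ONE-Glo luminescence was read; sodium butyrate at 4.5 mM final served as control.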
NPC1 prom act – qHTS Assay for NPC1 Promoter Activators | Huh7 NPC1 promoter luciferase reporter, 24 h | Potency, µM (doses to about 9.22 µM), most hits filed as activators | 2.4% of 320,000 active; note: nearly all actives have a fitted effect of over 60% in size
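NPC1 promoter–luciferase Huh7 cells; 24 h compound; luminescence.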
ELG1 DNA repair – qHTS screen for small molecules that inhibit ELG1-dependent DNA repair in human embryonic kidney (HEK293T) cells expressing luciferase-tagged ELG1; HEK293T ELG1-luciferase reporter, luminescence, 16 h; DNA damage induced by 5-fluorouridine; Potency, µM (highest dose often 46.1 µM), hits mostly inhibitors; 2.3% of 330,000 active; AID 504467, 2011; note: nearly all actives have a fitted effect of over 55% in size
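Quantitative HTS, concentration-response format. 2,000 cells/well co-treated with 5-fluorouridine and compound, 16 hr in 5% CO2 at 37 °C; ONE-Glo luminescence read after 30 min.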
FLuc modulator – qHTS profiling assay for firefly luciferase inhibitor/activator using purifed enzyme and Km concentrations of substrates (counterscreen for miR-21 project); Potency, µM (titrated, usually from 57.5 µM), most hits filed as inhibitors; purified FLuc, Km substrates, luminescence inhibition; 6.9% of 360,000 active; Luciferin 4-monooxygenase (Photinus pyralis), P08659; note: nearly all actives have a fitted effect of over 55% in size
Target sequence (P08659 whole entry, looked up): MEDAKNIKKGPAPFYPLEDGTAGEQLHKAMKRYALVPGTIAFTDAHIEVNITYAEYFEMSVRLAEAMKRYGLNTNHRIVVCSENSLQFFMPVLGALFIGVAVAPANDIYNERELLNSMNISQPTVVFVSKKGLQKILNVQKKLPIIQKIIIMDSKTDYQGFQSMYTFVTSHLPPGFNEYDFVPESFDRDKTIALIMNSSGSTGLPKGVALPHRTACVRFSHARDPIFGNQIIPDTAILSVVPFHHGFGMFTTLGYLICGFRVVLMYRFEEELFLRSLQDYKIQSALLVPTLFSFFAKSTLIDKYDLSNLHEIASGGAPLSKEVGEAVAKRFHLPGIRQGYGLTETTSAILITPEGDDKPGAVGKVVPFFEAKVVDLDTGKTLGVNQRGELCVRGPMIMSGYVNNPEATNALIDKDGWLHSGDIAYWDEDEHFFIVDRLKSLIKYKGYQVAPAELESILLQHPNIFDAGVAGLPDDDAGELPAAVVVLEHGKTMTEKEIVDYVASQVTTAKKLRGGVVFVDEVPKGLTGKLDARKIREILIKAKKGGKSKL
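Biochemical qHTS of compounds, final roughly 60 µM downward over six points, against 10 nM purified firefly luciferase using Km concentrations of substrates (10 uM D-luciferin, 10 uM ATP) in Tris acetate pH 7.5 buffer; luminescence output.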
Rab9 prom act – qHTS Assay for Rab9 Promoter Activators; Huh7 Rab9 promoter-luciferase reporter, luminescence, 24 h; Potency, µM (top dose mostly 9.22 µM), actives largely listed as activators; 2.8% of 320,000 active; AID 485297, 2010; note: nearly all actives have a fitted effect of over 60% in size
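Luciferase signal after 10 min detection reagent at ambient indicates Rab9 promoter upregulation; stably transfected Huh7 cells were treated 24 h with compound in DMSO at 37 °C, 5% CO2.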
A number is an active result; n = inactive; u = inconclusive; x = no result given; [ ] = remark or other dose. Calls come from the whole dose curve; as a rule, active = well fitted curve in the direction sought with a large enough effect; inconclusive = small, poorly fitted or top-dose-only effect, or another doubt; inactive = no such curve, though single readings can be large; an effect the other way counts as inactive or inconclusive.

SMILES	ELG1 genotox	SMN2 splice enh	NPC1 prom act	ELG1 DNA repair	FLuc modulator	Rab9 prom act
COC(=O)[C@H](Cc1ccccc1)NC(=O)Nc1ccc(C)cc1	n	u	n	n	n	n
CCC(C)c1ccc(NC(=O)c2cccnc2)cc1 (stereo unspecified)	u	13µM	2.8µM	u	12µM	2.5µM
CN(c1ccc(OCC(=O)OCC(=O)c2c(N)n(C)c(=O)n(C)c2=O)cc1)S(=O)(=O)c1ccc2ccccc2c1	n	n	n	n	n	n
Cc1cccc(NC(=O)Cn2cc(C(=O)C3CCCCC3)c3ccccc32)c1	x	n	x	x	n	x
O=c1[nH][nH]cc1C=Nc1cc(Cl)ccc1O	n	n	n	n	n	n
CCCNS(=O)(=O)c1ccc(CCC(=O)Nc2cc(Cl)ccc2Oc2ccccc2)cc1	n	n	n	23.1µM	n	n
CCCCOc1ccc(C(=O)OCC(=O)N2CCOCC2)cc1	n	x	n	n	n	n
O=[N+]([O-])c1cccc(/C=N\Nc2ccc3ccccc3n2)c1O	x	n[9.22 µM]	x	x	x	x
Cc1ccc(C)c(NC(=O)CCc2c(C)nn(-c3ccc(N4CCCC4)nn3)c2C)c1	x	x	x	x	n	x
CCOC(=O)/C(C#N)=C/Nc1ccccc1OC	u	u	3.2µM	u	6.7µM	2.2µM
O=C(/C=C/c1ccccc1)c1cc(Br)ccc(=O)c1O	n	n	n	u	n	n
Cc1ccc(CN2CCNC(=O)C2CC(=O)N(C)CCc2cnn(C)c2)cc1 (stereo unspecified)	n	x	n	n	n	n
CN1CCN(C(=O)Cn2ncc3c4ccccc4n(Cc4ccc(F)cc4)c3c2=O)CC1	x	n	x	x	n	x
Cc1ccc(C)c(C(=O)CCC(=O)NNC(=O)c2cccs2)c1	n	x	x	u	x	x
CSc1ccccc1C(=O)N1CCCC(CCC(=O)NCc2ccc(F)c(F)c2)C1 (stereo unspecified)	n	x	n	u	n	n
O=C(Nc1ccc2c3c(cccc13)CC2)c1ccc(Br)o1	u	n	n	u	19µM	n
Cc1ccc(C(C(=O)NC(C)(C)C)N(CC2CCCO2)C(=O)CCC(=O)Nc2ccccn2)cc1 (stereo unspecified)	n	x	n	n	n	n
Cc1ccc(N2CC(NC(=O)C3CCCC3)CC2=O)cc1 (stereo unspecified)	x	x	x	x	n	x
CN(C)c1ccc(N=Cc2ccco2)cc1	u	n	n	u	4.78µM	n
CC(C)(C)c1cc(NC(=O)c2ccc(OC3CCCC3)cc2)no1	n	n	n	u	u	n
CCOc1ccccc1NC(=O)CN1C(=O)COc2ccc(S(=O)(=O)Nc3ccccc3)cc21	x	x	x	x	n	x
O=C(Nc1nnc(-c2ccc(F)cc2)s1)Nc1ccccc1F	n	x	n	n	n	n
O=C(COC(=O)c1cccnc1Cl)c1ccc(Cl)s1	n	x	x	n	x	x
CCOC(=O)C1=C(CC)Nc2ccccc2N=C1NC(=O)c1cc(C)on1	n	x	n	n	n	n
C=CCn1cccc(C(=O)Nc2ccc(SC)cc2)c1=O	n	x	u	u	12µM	3.98µM
SMILES	ELG1 genotox	SMN2 splice enh	NPC1 prom act	ELG1 DNA repair	FLuc modulator	Rab9 prom act
COc1ccc(C(=O)Nc2ccc(O)cc2C(=O)O)cc1	n	n	n	n	10.7µM	n
COc1ccc(C2CC(C(F)(F)F)n3nc(C(=O)Nc4ccc5c(c4)OCO5)cc3N2)cc1 (stereo unspecified)	n	n	n	23µM	n	n
COc1ccc(Cc2nc(-c3ccc(-n4cccc4)cc3)no2)cc1	n	n	n	n	n	n
Cn1c(-c2ccccc2F)cc2onc(-c3ccccc3)c2c1=O	0.46µM	x	0.32µM	u	0.54µM	0.4µM
CCOc1cc(/C=C/C(=O)c2ccc(OC)c(CN3CCOCC3)c2)cc(Br)c1O	n	x	n	18.3µM	n	n
O=C(COC(=O)C12CC3CC(CC(Cl)(C3)C1)C2)Nc1ccc2[nH]c(=O)[nH]c2c1	n	x	n	n	n	n
CCOc1ccc(C(=O)Nc2ccc3c(c2)OCO3)cc1OCC	n	n	n	n	n	n
CCN(CC)CC(=O)Nc1ccc2c(c1)Nc1ccccc1CC2	n	n	n	n	12µM	u
CCCNC(=O)c1c(N)n(-c2cccc(OC)c2)c2nc3ccccc3nc12	n	n	n	16µM	n	n
Cc1ccc(NC(=O)COC(=O)CC2CCCC2)cc1F	n	x	x	n	x	x
Cc1ccc(C(=O)Nc2ccccc2C(=O)NCc2ccco2)cc1S(=O)(=O)N1CCCCC1	n	n	n	11.6µM	n	n
Cc1nn(C)c(C)c1NC(=O)c1ccccc1NC(=O)Nc1ccccc1	n	x	n	n	16.9µM	n
CCN(c1ccccc1)S(=O)(=O)c1ccc(Cl)c(NC(=O)CNC(C)c2ccccc2)c1 (stereo unspecified)	n	x	x	15µM	x	x
O=[N+]([O-])c1ccc(S(=O)(=O)Nc2cccc(-c3ccc(N4CCOCC4)nn3)c2)cc1	u	x	u	u	3.38µM	n
CC1(C)OC(=O)C(=NNc2ccc(Br)cc2)C(=O)O1	n	n	n	u	19µM	n
COc1cccc(/C=N/Nc2ncnc3scc(-c4ccccc4)c23)c1OC	n	n	n	15µM	12µM	n
C=CCNC(=O)CCc1nnc(C2(c3ccc(Cl)cc3)CCC2)o1	u	8.91µM	n	u	16.9µM	3.16µM
COc1cccc(/C=N/Nc2nnc(C)n2N)c1O	n	x	n	n	n	n
N#C/C(=C\C=C\c1ccccc1)C(=O)Nc1ccccc1	n	n	n	n	n	n
CCOc1ccccc1NC(=O)C1CCCCN1S(=O)(=O)c1ccccc1 (stereo unspecified)	n	x	n	20.6µM	x	n
COc1ccccc1C(=O)Nc1ccc(NC(=O)C2CCCCC2)nc1	n	x	n	n	u	n
CC(C)CSc1ccccc1NC(=O)c1sc2nc(-c3ccncc3)ccc2c1N	x	n	x	x	n	x
NS(=O)(=O)c1ccc(NC(=O)COC(=O)COc2cccc(C(F)(F)F)c2)cc1	n	x	n	n	13µM	n
CCN(CC)C(=O)CSc1nc2c(sc(=S)n2CC)c(=O)n1-c1ccccc1	n	n	n	u	n	n
CSc1ccc(CCNS(=O)(=O)c2csc(C(N)=O)c2)cc1	n	x	n	n	n	n
SMILES	ELG1 genotox	SMN2 splice enh	NPC1 prom act	ELG1 DNA repair	FLuc modulator	Rab9 prom act
C=CCNC(=O)C1CCN(S(=O)(=O)c2ccc3ccccc3c2)CC1	n	x	n	n	n	n
Cc1ccc(C(=O)Nc2cccc(NC(=O)c3ccc(C)o3)n2)o1	n	x	n	u	15.1µM	n
Cc1nc(NC(=O)c2ccco2)sc1-c1csc(Nc2ccc(Cl)cc2Cl)n1	n	n	n	13µM	u	n
Cc1cc(C(=O)NC2CCCCC2)on1	n	x	n	n	n	n
COc1ccc(NC(=O)c2nnn(Cc3nc(-c4cc(Br)ccc4OC)oc3C)c2C)cc1	x	n	x	x	n	x
Cc1ccc(NC(=O)c2ccc(Cl)c(S(=O)(=O)N3CCCC3)c2)nc1	n	x	n	n	u	n
